# Sampled rows, rich in hits. Any-hit rate of the full collection: about 9.5%.
# NPSR antagonist: qHTS Assay for Antagonists of the Neuropeptide S Receptor: cAMP Signal Transduction. CHO-NPSR cells, cAMP TR-FRET, antagonist mode. Potency, µM (doses to about 38.3 µM), for inactives: at the top dose activity change, negative = inhibition, usual class: inhibitors. 220,000 compounds, 1% hits. AID 1461, 2008; also: nearly all actives have a fitted effect of over 50% in size
# Tau FP inhib: qHTS for Inhibitors of Tau Fibril Formation, Fluorescence Polarization; Microtubule-associated protein tau (Homo sapiens), P10636; K18 P301L tau heparin fibrillization, Alexa594 FP, 6 h; Potency, µM (doses to about 57.7 µM), for the others: top-dose activity, negative = inhibition, actives largely listed as inhibitors; 280,000 compounds, 0.39% hits; AID 1468, 2008; also: nearly all actives have a fitted effect of over 55% in size
# Target sequence (P10636 561-689 P618L limits assumed): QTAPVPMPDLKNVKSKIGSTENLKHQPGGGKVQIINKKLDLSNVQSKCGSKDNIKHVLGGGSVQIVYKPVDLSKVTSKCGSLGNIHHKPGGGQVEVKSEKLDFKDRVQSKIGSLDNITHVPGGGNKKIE
#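 K18 P301L tau (15 uM unlabeled/0.24 uM Alexa 594-labeled, final) + compound + heparin 20 uM final; 100 mM NaOAc pH 7; 6 hr 37 C; ThT 30 uM final added, 1 hr RT; FP ex 555/em 632 nm.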
# Tau fluor counter: Counterscreen qHTS for Inhibitors of Tau Fibril Formation, Fluorescence Polarization. tau K18 P301L Alexa594 fluorescence, heparin fibrillization. Potency, µM (series often up to 57.7 µM), for inactives: at the highest dose activity change, negative = decrease. 280,000 compounds, 0.93% hits; also: nearly all actives have a fitted effect of over 55% in size
#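 Human K18 P301L tau (15 uM unlabeled plus 0.24 uM Alexa 594-labeled, final) in 100 mM sodium acetate pH 7 was mixed with compound and 20 uM heparin and incubated 6 hr at 37 C.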
# ALDH1A1 inh: qHTS Assay for Inhibitors of Aldehyde Dehydrogenase 1 (ALDH1A1). 220,000 compounds, 7.3% hits. Potency, µM (titrated, usually from 75.3 µM), for inactives: at the top dose activity, negative = inhibition, most hits filed as inhibitors. Aldehyde dehydrogenase 1A1 (Homo sapiens), P00352. Purified ALDH1A1, NADH fluorescence, propionaldehyde substrate; active = well fitted inhibition curve with a large enough effect, not every such curve was filed as active; inconclusive = small, poorly fitted or top-dose-only effect, or another doubt; inactive = no such curve, though single readings can be large or run the other way;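 also: plate controls were no enzyme wells and a reference inhibitor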
# Target sequence (P00352 whole entry, looked up): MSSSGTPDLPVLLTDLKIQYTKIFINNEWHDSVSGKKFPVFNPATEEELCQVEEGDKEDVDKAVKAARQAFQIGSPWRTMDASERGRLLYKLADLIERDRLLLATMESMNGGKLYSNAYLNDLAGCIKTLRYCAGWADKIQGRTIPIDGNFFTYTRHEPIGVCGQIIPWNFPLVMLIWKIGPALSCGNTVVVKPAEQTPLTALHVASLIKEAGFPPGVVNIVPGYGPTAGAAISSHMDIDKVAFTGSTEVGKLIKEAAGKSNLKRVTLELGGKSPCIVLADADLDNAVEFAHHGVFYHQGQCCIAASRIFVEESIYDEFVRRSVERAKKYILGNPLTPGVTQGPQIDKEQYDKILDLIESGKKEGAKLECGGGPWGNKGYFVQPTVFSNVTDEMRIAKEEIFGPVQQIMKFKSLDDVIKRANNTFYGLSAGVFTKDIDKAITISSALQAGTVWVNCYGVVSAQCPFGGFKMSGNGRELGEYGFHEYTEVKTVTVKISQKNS
# HPGD block: qHTS Assay for Inhibitors of HPGD (15-Hydroxyprostaglandin Dehydrogenase). 15-hydroxyprostaglandin dehydrogenase [NAD(+)] (Homo sapiens), P15428. purified HPGD, NADH fluorescence kinetic, PGE2 substrate. Potency, µM, without a hit: at the top dose activity change, negative = inhibition, most hits filed as inhibitors. 150,000 compounds, 4.3% hits. AID 894, 2007; active = well fitted inhibition curve with a large enough effect, not every such curve was filed as active; inconclusive = small, poorly fitted or top-dose-only effect, or another doubt; inactive = no such curve, though single readings can be large or run the other way
#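 NADH formation kinetics: reaction with 30 uM PGE2 and 1 mM NAD+ (final), 20 nM enzyme, Tris-HCl pH 8 with Tween 20, after 15 min compound preincubation at room temperature. Fluorescence change, last versus first of five reads.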
# Tau ThT inhib: qHTS for Inhibitors of Tau Fibril Formation, Thioflavin T Binding; 270,000 compounds, 2.1% hits; Microtubule-associated protein tau (Homo sapiens), P10636; Potency, µM (doses to about 57.4 µM), for the others: at the top dose activity, negative = inhibition, hits mostly inhibitors; recombinant tau K18 P301L (four-repeat tau fragment), heparin-induced fibrillization, ThT fluorescence; also: nearly all actives have a fitted effect of over 55% in size
#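 Recombinant human tau K18 fragment […] carrying P301L, 15 uM unlabeled plus 0.24 uM Alexa 594-labeled, was fibrillized with 20 uM heparin in 100 mM sodium acetate pH 7 for 6 hr at 37 C; 30 uM ThT fluorescence read after 1 hr.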
# The depositor's hits bear a star; ? = inconclusive; . = no result shown; [ ] = remark or other dose. Unless noted, calls follow the shape of the dose curve; as a rule, active = well fitted curve in the direction sought with a large enough effect; inconclusive = small, poorly fitted or top-dose-only effect, or another doubt; inactive = no such curve, though single readings can be large; an effect the other way counts as inactive or inconclusive. Unless noted, % is scaled to controls: 0 for no effect and ±100 for the full control effect; potency is read from the fitted curve at half-maximal effect.
SMILES,NPSR antagonist,Tau FP inhib,Tau fluor counter,ALDH1A1 inh,HPGD block,Tau ThT inhib
COc1ccc(CNC(=O)CN2CCN(S(=O)(=O)c3cccs3)CC2)cc1OC,2%,-3%,-1%,11µM*,.,1%
O=C(O)[C@H]1[C@H](C(=O)O)[C@H](C(=O)O)C[C@@H]1C(=O)O,.,.,.,1%[13.5 µM],-10%,.
CN(C)C(=O)c1cc(C(=O)c2ccccc2Cl)c[nH]1,10%,9%,-2%,7.9µM*,.,3%
CCOC(=O)C1=C(C)C/C(=N\NC(=O)c2ccccc2O)CC1,-2%,2%,-5%,.,.,-8%
CCC1Oc2ccc(C)cc2N(CC(=O)N(Cc2cccnc2)Cc2ccc(C)o2)C1=O (stereo not given),?,-6%,9%,3.2µM*,28µM*,-11%
Nc1ccc(N2CCOCC2)c2nonc12,24%,?,?,20µM*,.,14µM*
O=C1CC(Nc2ccc(N3CCOCC3)cc2)C(=O)N1Cc1ccccc1 (stereo not given),-5%,11%,-24%,?,5%,?
NC(N)=NC[C@@H]1CCCCCCN1,.,.,.,13%[13.5 µM],-10%,.
CCC(C(=O)OCC(=O)Nc1ccc(C(N)=O)cc1)c1ccccc1 (stereo not given),2%,2%,-12%,-1%,.,-7%
CC(=O)Nc1ccc(S(=O)(=O)Nc2nc3ccc([N+](=O)[O-])cc3s2)cc1,11%,2%,-16%,14µM*,.,?
COc1cccc2c(=O)n(CC(=O)Nc3cccc(F)c3)ccc12,-3%[46.1 µM],3%,-8%,?,?,-3%
CN(C)c1nc(C(=O)NN)nc(N(C)C)n1,-7%[46.1 µM],6%,0%,13µM*,-6%,-16%
COc1cccc([C@@H]2Oc3ccc(OC)cc3C[C@H]2OC(=O)N[C@H]2CCCc3ccccc32)c1,.,0%,-6%,?,-7%,3%
Cc1c(C)n(Cc2ccc(F)cc2)c2ccc(C(=O)N3CCN(c4ccc(Cl)cc4)CC3)cc12,.,3%,-8%,.,.,-4%
COC(=O)CC1C(=O)NCCN1C(=O)CSc1nc2ccc([N+](=O)[O-])cc2s1 (stereo not given),13%,-5%,-8%,?,.,-12%
C#CC[N+]1(CC#Cc2ccccc2)CCOCC1,-14%[46.1 µM],4%,-8%,-31%,-15%,-11%
O=C1CCC/C1=C\c1ccccc1,8%,1%,-4%,?,.,-7%
COc1ccc(NC(=O)C(=S)NC2CCCCC2)cc1,-10%,?,-21%,-2%,.,?
NS(=O)(=O)c1ccc(NC(=O)COC(=O)c2cn(-c3ccccc3)nc2-c2ccccc2)cc1,-51%,11µM*,?,.,.,0%
C=CCN1C(=O)C(CC(=O)Nc2ccccc2)SC1=Nc1ccc(S(N)(=O)=O)cc1 (stereo not given),-10%[46.1 µM],-4%,-10%,?,-15%,7%
COc1ccccc1-n1cnc2cc(C(=O)NC3CCCC3)ccc21,?,1%,-5%,3%,16µM*,-7%
Cc1nc(NC(=O)c2ccccc2)sc1-c1csc(Nc2ccc(F)cc2)n1,-22%[46.1 µM],?,14µM*[quencher],?,?,11µM*
Nc1ccccc1N=c1ssnc1Cl,0%,?,-30%,?,.,22µM*
O=C(COC(=O)Cc1cn2ccsc2n1)NCc1ccc2c(c1)OCO2,6%[46.1 µM],-6%,-10%,?,14µM*,-6%
Fc1cccc(Cc2noc(CN3CCCN(C4Cc5ccccc5C4)CC3)n2)c1,23%,-23%,-14%,3.5µM*,.,?
SMILES,NPSR antagonist,Tau FP inhib,Tau fluor counter,ALDH1A1 inh,HPGD block,Tau ThT inhib
CCC(C)(C)n1nnnc1CN1CCN(C(c2ccccc2)c2ccccc2)CC1,?,-4%,-5%,25µM*,-12%,-15%
CSc1ccc(CCNC(=O)CN2C(=O)COc3ccc(S(=O)(=O)N4CCCCCC4)cc32)cc1,.,0%,?,.,.,-5%
CC(Cl)C(=O)NNc1cccc(Cl)n1 (stereo not given),-3%[46.1 µM],-5%,-5%,20µM*,-13%,-13%
Nc1ccc(N2CCN(c3ccc(F)cc3)CC2)cc1,-4%,-7%,?,22µM*,.,13µM*
O=C(CN1C(=O)C2C3CCC(C3)C2C1=O)NCc1ccco1 (stereo not given),-26%,-3%,-3%,0%,.,-2%
CC1=Nc2ccccc2/C1=C\c1nc(-c2ccc(F)cc2)oc1O,-25%[46.1 µM],?,10µM*[quencher],0%,-15%,7.1µM*
COc1ccc(C(=O)N2CCOCC2)cc1Br,-6%[46.1 µM],-9%,-3%,10%,-16%,0%
N#Cc1ccccc1Sc1ccccc1C(=O)OCC(=O)N1CCN(C(=O)c2ccco2)CC1,-8%[46.1 µM],0%,3%,14µM*,?,1%
O=C(CSc1nc2ccccc2s1)N1CCCCC1,5%[46.1 µM],4%,-15%,4.5µM*,2.8µM*,?
CCOC(=O)c1c(NC(=O)C2CC2)sc(C)c1CC,-15%,?,-22%,22µM*,?,28µM*
O=C(Nc1ccc2ccccc2c1)c1onc2c1CCCC2,-28%[46.1 µM],-8%,-21%,4%,-15%,-10%
O=C(COC(=O)Cc1ccsc1)NC1CCCCCC1,8%[7.67 µM],3%,-5%,-1%,-9%,-7%
CC(=O)Nc1ccc(N2N=C(C)C(N=Nc3ccccc3)C2=O)cc1 (stereo not given),5%,4%,-30%,1%,-8%,4.5µM*
CCc1nn(CC(=O)NCCCc2ccccc2)c(=O)c2cc3ccccc3n12,.,-11%,-6%,.,.,5%
COc1ccccc1-c1nnc(SC/C(O)=C(\C#N)c2nc3ccccc3[nH]2)n1C1CCCCC1,-34%,5%,5%,?,35µM*,-1%
CCCN(CCC)C(=O)COc1cc(=O)n(CC)c2ccccc12,-6%,1%,-7%,-7%,25µM*,-7%
O=C(CN1c2ccccc2Sc2ccccc21)NNC(=O)Nc1cccc(Cl)c1,-54%,?,8.9µM*[quencher],.,.,-4%

# Screens deposited in PubChem by National Center for Advancing Translational Sciences (NCATS).
